Data taken from article PMC7819943, “Rice protein-binding microarrays: a tool to detect cis-acting elements near promoter regions in rice”.
Over roughly 68,000 sequences, “fluorescence intensity (a.u.)” has its median near 9,100; the highest 2% begin near 16,000. Many of the other results were omitted from the sample, so the highest values are more common in it than they were.

What follows are sequences tested against OsWRKY34 (Oryza sativa, UniProt Q0JBA9 1-250) (assay: protein-binding microarray (RPBM); PBS, 2% BSA, 51.3 ng/ul salmon testes DNA, 50 uM zinc acetate, 200 nM TF, 25 C, 1 h; high values mean tight binding). Details: protein: recombinant; tags: N-terminal polyhistidine and DsRed monomer fusion (pET32a); label: CyDye5-dUTP incorporated in the synthesized complementary strand; 3' TTTTT single-stranded linker to array surface; dsDNA, one strand shown.
How it was run: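 The binding signal for each feature is its fluorescence intensity in arbitrary units. An Axon 4000B scanner was used to read a custom Agilent array that had been made double-stranded with Cy5-dUTP primer extension, blocked with 2% BSA, incubated at 25 °C for 1 h with 200 nM protein in PBS, 2% BSA, salmon testes DNA and 50 µM zinc acetate, and washed. The protein was an N-terminal polyhistidine–DsRed transcription factor fusion from E. coli BL21-CodonPlus, purified on Ni–NTA.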

OsWRKY34, sequence (Q0JBA9 entry or part of it): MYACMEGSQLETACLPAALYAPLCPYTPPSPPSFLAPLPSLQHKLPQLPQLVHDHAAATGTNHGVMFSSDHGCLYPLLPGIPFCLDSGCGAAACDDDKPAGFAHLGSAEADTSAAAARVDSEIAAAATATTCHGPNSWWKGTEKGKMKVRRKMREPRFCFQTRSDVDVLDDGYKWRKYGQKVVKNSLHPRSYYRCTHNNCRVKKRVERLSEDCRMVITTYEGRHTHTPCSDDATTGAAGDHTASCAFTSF

Sequence | binding signal
TTGATACCGTTGACTTTTTAGCACATGTTTGACCATTCATCGGAGTCACCTAGTGCAG | 39400 fluorescence intensity (a.u.)
CCTCATTAGCTAGCTTTTTAGGGTGGGGAAGGCCCTTTACCGGAGTCACCTAGTGCAG | 12700 fluorescence intensity (a.u.)
TTTCCTCCGTCCCTGAGCTGTACTCGCGCCAATCAATCATCGGAGTCACCTAGTGCAG | 9570 fluorescence intensity (a.u.)
CACTAATTTTGCCTTTGTGCCTTTTACTATTGCGCATCACCGGAGTCACCTAGTGCAG | 10200 fluorescence intensity (a.u.)
AATCCCAAGCTAGGTGTTGACCATGGGTCAACAATCTCCCCGGAGTCACCTAGTGCAG | 9470 fluorescence intensity (a.u.)
AGGGTGAACAGAAGAAGATGAATCTAACGGGTGGGTCTCACGGAGTCACCTAGTGCAG | 10800 fluorescence intensity (a.u.)
TCGTTAACTTTTTAATAAACGTTTGACCTTTCGTCTTATTCGGAGTCACCTAGTGCAG | 10200 fluorescence intensity (a.u.)
TTCTGAACCGTGTTAAAATGCTACAAAATTTTCCCTTTTTCGGAGTCACCTAGTGCAG | 8570 fluorescence intensity (a.u.)
AATTGACTTTTTTATGCTAATTTTCCCTCTAATTACTTGTCGGAGTCACCTAGTGCAG | 18400 fluorescence intensity (a.u.)
CCCACATCAAAACCTTGAATTTTCACAGTTTCTTGCATTTCGGAGTCACCTAGTGCAG | 9890 fluorescence intensity (a.u.)
TACTGTTGCTGCTAGTTCACCATTTGCGCATTTCCTCTTCCGGAGTCACCTAGTGCAG | 11700 fluorescence intensity (a.u.)
CGGTGGGGAGGCCGGGAGGGAGGAGGAGAGAAGAGGAGTGCGGAGTCACCTAGTGCAG | 9450 fluorescence intensity (a.u.)
GGTGGTTGGCGCGCGTTTTCTTGTGTGGTTTTTTGTGTCGCGGAGTCACCTAGTGCAG | 14200 fluorescence intensity (a.u.)
AGAGGGGACTGGGGAGGGGAGGGGCGGCGCTCGCTGGCTTCGGAGTCACCTAGTGCAG | 17500 fluorescence intensity (a.u.)
CCGGCAAAAGTCTCTCCATCTTGTCATCGTCTTCTCCAGCCGGAGTCACCTAGTGCAG | 8410 fluorescence intensity (a.u.)
TTGTGGATTTTTTTTTTTTGAGAGGGATGGGTGTTTGATTCGGAGTCACCTAGTGCAG | 10900 fluorescence intensity (a.u.)
TTTTGCGCGGATGGCCCTTTACTTTTCCCCTCTTGTCCTCCGGAGTCACCTAGTGCAG | 10400 fluorescence intensity (a.u.)
TTTTTACATCTTAGCCCCTTGCCGCTTTTGCGAATTTTGCCGGAGTCACCTAGTGCAG | 9810 fluorescence intensity (a.u.)
TTTGTTCTCTTTTATATGTAACACTTGCATATTTACCTTCCGGAGTCACCTAGTGCAG | 8980 fluorescence intensity (a.u.)
TTGTTCTTGCTGCATTTCTTCTTCTCGTTTTTTTTTCTTTCGGAGTCACCTAGTGCAG | 16900 fluorescence intensity (a.u.)
TGTTTATCTATTTTGTGTTGGTATTATTATTTCTTGTATACGGAGTCACCTAGTGCAG | 8850 fluorescence intensity (a.u.)

Sequence | binding signal
GGAGGATGCGGGTGGTGGTGGAGGAGGAGGAGGCCGAGGTCGGAGTCACCTAGTGCAG | 12400 fluorescence intensity (a.u.)
TCATTTTGTATTTTGTTGTCTCTGTCTTGCTGTTCCCTCGCGGAGTCACCTAGTGCAG | 8810 fluorescence intensity (a.u.)
GTCACCGTCTCGTCTCCGTCTCCGCCGCTCGTCGTCGACCCGGAGTCACCTAGTGCAG | 12600 fluorescence intensity (a.u.)
ACACCGTTGACTTTTTAGCACGTGTTTGACCGTTCACCTTCGGAGTCACCTAGTGCAG | 26900 fluorescence intensity (a.u.)
GAAAGATGATTTGGCAAGTAAATAAATAAGAAAAGAGAAGCGGAGTCACCTAGTGCAG | 62600 fluorescence intensity (a.u.)
GTAAATTATGTATGACGCGGTTGACTTTTTATTAACGTTTCGGAGTCACCTAGTGCAG | 16800 fluorescence intensity (a.u.)
GGGTGGGATTGGGATTGGGAAATGAATGAAGGGTTAGGATCGGAGTCACCTAGTGCAG | 16400 fluorescence intensity (a.u.)
CAGGATTGCTTGGAGATTCGTGCGGGGACGCGCGGGGTGACGGAGTCACCTAGTGCAG | 9720 fluorescence intensity (a.u.)
TAAGACGAATGGTCAAATATGTGCTAAAAAGTCAACGGTGCGGAGTCACCTAGTGCAG | 13100 fluorescence intensity (a.u.)
CCCGGCCTTAGCATACTATTATTTTAGCACTAATCTTAACCGGAGTCACCTAGTGCAG | 9300 fluorescence intensity (a.u.)
CTGATTCATTATACTAGGAGGGGTGGGAGGGAGGGAGTACCGGAGTCACCTAGTGCAG | 18800 fluorescence intensity (a.u.)
GAGTGCCATTGAATCCTTCTGTTGCGTTGACCACCAAATGCGGAGTCACCTAGTGCAG | 16500 fluorescence intensity (a.u.)
TTTTTTTAAAATTTGCATGTTTTTTGGTCGTGTAAAATTTCGGAGTCACCTAGTGCAG | 8290 fluorescence intensity (a.u.)
CTTCTGCTTCTGGTTCTGGTTCGCCTTCCTAGTTCCTACCCGGAGTCACCTAGTGCAG | 8330 fluorescence intensity (a.u.)
GTCTCACTCTCCCAATCCGCCTCGGCCCGAGCGCGCGCGCCGGAGTCACCTAGTGCAG | 9530 fluorescence intensity (a.u.)
TGCTTTGGTTGTCTTCTTTATCTAGAAGGCTTTGATTGCTCGGAGTCACCTAGTGCAG | 9520 fluorescence intensity (a.u.)
GGTTGCTGTGGTTGGCGAGGTGGGGTGGGGCTTGGAGTAACGGAGTCACCTAGTGCAG | 27400 fluorescence intensity (a.u.)
TATCCACATACCACCTCTCCATTGGACCACAGTTTCTCTCCGGAGTCACCTAGTGCAG | 8340 fluorescence intensity (a.u.)
TCCGTTTTGCCGTTGGGCTAGCTTAGCTTGTTTTTTTTTTCGGAGTCACCTAGTGCAG | 12000 fluorescence intensity (a.u.)
GGAGAGTAGCAGTGTGGTTGATGATGGTGTTCTTGCTACTCGGAGTCACCTAGTGCAG | 9890 fluorescence intensity (a.u.)
GTGTCTTGTACATGTCTTCGTTTCTTCCTTTCTCATTTCACGGAGTCACCTAGTGCAG | 10900 fluorescence intensity (a.u.)

Sequence | binding signal
GGTTTTGCAGGGCGAGGAGGGAGGGGAGGAGGGAAGGATGCGGAGTCACCTAGTGCAG | 15900 fluorescence intensity (a.u.)
CACCTTCTTTTTCTCTCTCTCTCTCTCTCTCTTTCTCATCCGGAGTCACCTAGTGCAG | 10300 fluorescence intensity (a.u.)
GTCGGGGAGGTCGGGGTCAGGGAGGTCGGGGCCGGTGATGCGGAGTCACCTAGTGCAG | 18900 fluorescence intensity (a.u.)
ATGTTGATATTGTGGTTGGTTGTGGGCATGTTACATTTTCCGGAGTCACCTAGTGCAG | 11500 fluorescence intensity (a.u.)
TATACCTCTCTCTCTCTCTCTCTCTCTCTCTCTCTCTCTTCGGAGTCACCTAGTGCAG | 8280 fluorescence intensity (a.u.)
AGTTTTTGGTAGTTTAGTTTGATACACCACTTCGTTTGATCGGAGTCACCTAGTGCAG | 18600 fluorescence intensity (a.u.)
TATATATATATATATATATATATATATATGTGTGTGTGTGCGGAGTCACCTAGTGCAG | 13700 fluorescence intensity (a.u.)
GCTCCGTCTTCCTGCTCCAGCCGCTCGCCATAGCCCACTGCGGAGTCACCTAGTGCAG | 11100 fluorescence intensity (a.u.)
TACACCGTCCCAACCGGCTTTGTTTGACTTGTCCGACCAGCGGAGTCACCTAGTGCAG | 8330 fluorescence intensity (a.u.)
GTAGCTCGTCGTCACTGCCCATAGTACTCTGGCTTAGCTACGGAGTCACCTAGTGCAG | 8030 fluorescence intensity (a.u.)
ATGTTTACGTGCAACACATTATGGTTCTCTTCTCTGTAAACGGAGTCACCTAGTGCAG | 8230 fluorescence intensity (a.u.)
ATCGGGGTTGTTGTTTTTGTAGCTGCTTAAGCTTTTTATTCGGAGTCACCTAGTGCAG | 14100 fluorescence intensity (a.u.)
CCTTTTTTTTTCCGAGTGTGTGGCTCTCAGATGGAGTTAGCGGAGTCACCTAGTGCAG | 8450 fluorescence intensity (a.u.)
AATGATGTTGTTGACTTTTAAAATAACGTATGGCCGTTCACGGAGTCACCTAGTGCAG | 8770 fluorescence intensity (a.u.)
TACATCATCTAGTGTTGCAGCAGCAGTGTGTGTAAGAGGACGGAGTCACCTAGTGCAG | 28500 fluorescence intensity (a.u.)
TGACTTTTTAGCACATGTTTGACTGTTCGTCTTATTCAAACGGAGTCACCTAGTGCAG | 10200 fluorescence intensity (a.u.)
ATGTACGACGCTATTGACTTTTTAACCAACGTTTGACTATCGGAGTCACCTAGTGCAG | 11000 fluorescence intensity (a.u.)
ACGACCCTCTACATGTTGCTGCTGGCAGCCGCTCCCTCTCCGGAGTCACCTAGTGCAG | 8660 fluorescence intensity (a.u.)
GAGTAGTTCGCTTTGGCAGTATGGCATTTGTACACGCTCACGGAGTCACCTAGTGCAG | 8660 fluorescence intensity (a.u.)
TTGACAATGGTTGGGGTGGTGGTGGTGTTCGCGGTGATGACGGAGTCACCTAGTGCAG | 31700 fluorescence intensity (a.u.)
CACAGATCATTACACACTGTTTGAGCATCTCTCTATTCCTCGGAGTCACCTAGTGCAG | 8320 fluorescence intensity (a.u.)

Sequence | binding signal
CATCCGTATGATTCGACTTTTTTTTCACGTTGATTTTATACGGAGTCACCTAGTGCAG | 9050 fluorescence intensity (a.u.)
CGAGAGATCGTTGCCCTCCGTATCCACTACTACTACACTCCGGAGTCACCTAGTGCAG | 8310 fluorescence intensity (a.u.)
CCCGTTCTAATTCAGTTTCTCCCTTTCTTACCGCATGTACCGGAGTCACCTAGTGCAG | 8490 fluorescence intensity (a.u.)
ATCCATCTTCTTCTTCTTTCTTTCTTTTCTTCCTCTTCTTCGGAGTCACCTAGTGCAG | 10400 fluorescence intensity (a.u.)
CTAACACATTCATCACATGATTAAAATTTTATTATTTATACGGAGTCACCTAGTGCAG | 8510 fluorescence intensity (a.u.)
TATATATATATATATATATATATATATATATATGGAGTATCGGAGTCACCTAGTGCAG | 24600 fluorescence intensity (a.u.)
ACTTCCCATTGTTGTTGCCATCGCCGCCGCCGCCGCCGCCCGGAGTCACCTAGTGCAG | 12200 fluorescence intensity (a.u.)
TTAGATGTGGCCAGTTTTGATTTCTAGCTTATAGGATCGTCGGAGTCACCTAGTGCAG | 9000 fluorescence intensity (a.u.)
CATGTTAATTTTCTACTACAGCTTAGGTTGATGCTATGTTCGGAGTCACCTAGTGCAG | 8270 fluorescence intensity (a.u.)
TTGTTGCAGCCTCGCAGTAAGATTCCTTGTTTTTCTTAGCCGGAGTCACCTAGTGCAG | 8620 fluorescence intensity (a.u.)
CCTCTCTGATTCGTCACCGCCACCGCCGCGTCGTCCCGCGCGGAGTCACCTAGTGCAG | 9730 fluorescence intensity (a.u.)
AATGGTGCAATACAATTTCAAGCGTATCACTGTTGTTCCTCGGAGTCACCTAGTGCAG | 9720 fluorescence intensity (a.u.)
ATGCGTGTGGTTCTCCTGTCCGTTCTGTCATTTGGGTTTTCGGAGTCACCTAGTGCAG | 20000 fluorescence intensity (a.u.)
AATATTTTTTTTCTCAATCATTTCTTATCATTATTATTATCGGAGTCACCTAGTGCAG | 8280 fluorescence intensity (a.u.)
GGGTTGATGTGTGGTGAAGGGTAGGTAATTTGTAGGAGTACGGAGTCACCTAGTGCAG | 10800 fluorescence intensity (a.u.)
TGCACCGCGCGCAGGGTAGGGTGGGCGTCCTTGCCATTGTCGGAGTCACCTAGTGCAG | 8740 fluorescence intensity (a.u.)
AGCAAATTCCTTTATGTTTTTTCTTATGTCTTCTCCAGCTCGGAGTCACCTAGTGCAG | 9040 fluorescence intensity (a.u.)
AGCTTTCACCTCATTAAGACCGGTATCTGTTGAGACTTGACGGAGTCACCTAGTGCAG | 8860 fluorescence intensity (a.u.)
GCTCACCTAACCCATTCACGTGGCGCCAAACCCTCAGGGGCGGAGTCACCTAGTGCAG | 8250 fluorescence intensity (a.u.)
CTCTCTCTTCTTCTTCGTGTTGTTGTTTCTCTCTCTGTCTCGGAGTCACCTAGTGCAG | 11700 fluorescence intensity (a.u.)
AAAGGTGGTGGTAGGGGATAGATCCGGGGCGGGCGGCATGCGGAGTCACCTAGTGCAG | 23400 fluorescence intensity (a.u.)
